Screening data (PubChem)
BRCA1 expr act: BRCA1 expression activation. MCF7-BRCA1-FFLuc reporter, luminescence, 48 h; response scale: scaled: vehicle 0%, 10 µM genistein 100%. Potency, µM (top dose mostly 46.1 µM), inactives show top-dose activation, actives largely listed as activators. 1.1% of 380,000 active. AID 624202; also: potency is read from the fitted curve at half-maximal effect; nearly all actives have a fitted effect of over 80% in size
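Using MCF7 cells harboring a BRCA1 firefly luciferase reporter, plated 2 h before compound pinning, the screen measured luminescence after 48 h incubation. Responses were normalized to DMSO and 10 microM genistein, then fitted for concentration-effect.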
ELG1 DNA repair: inhibitors of ELG1-dependent DNA repair in HEK293T cells; HEK293T ELG1-luciferase reporter, luminescence, 16 h; DNA damage induced by 5-fluorouridine; Potency, µM (highest dose often 46.1 µM), inactives show at the highest dose activity change, negative = inhibition, most hits filed as inhibitors; 2.3% of 330,000 active; AID 504467; also: potency is read from the fitted curve at half-maximal effect; % is scaled to controls: 0 for no effect and ±100 for the full control effect; nearly all actives have a fitted effect of over 55% in size
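Reporter activity after DNA damage by 5-fluorouridine is monitored. Compound-treated cells incubate 16 hr at 37 °C, then ONE-Glo is added for 30 min before luminescence reading.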
IL-2 act: IL-2 activation; IL-2 activation reporter assay, cell-based qHTS; stimulated with anti-CD3/CD4/CD28 beads; in transgenic mouse T cells; activation, % (series mostly up to about 46 µM); 0.065% of 360,000 active; in the data active = activation above about 50%; inconclusive = mostly about 30% to 49%; also: 0% is about no effect
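Unstimulated transgenic mouse T cells, 750 per well, received compound and, after 60 minutes, anti-CD3/anti-CD4 bead plus anti-CD28 stimulation. EGFP and DsRed were quantified after 18 hours.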
Nrf2 ARE act: activates Nrf2 signaling; AREc32 ARE-luciferase reporter (MCF7-derived line), luminescence, 24 h; Potency, µM (series often up to 46.1 µM), without a hit: at the top dose activation, actives largely listed as activators; 0.31% of 410,000 active; AID 624171; also: potency is read from the fitted curve at half-maximal effect; % of control where 0% means no effect; nearly all actives have a fitted effect of over 65% in size
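For detection, Steady-Glo was added and plates sat 30 min at RT; before that, AREc32_Fluc cells grown overnight in OPTI-MEM/5% FBS had been treated with 23 nL compound for 24 hr at 37 deg C.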
ELG1 FLuc counter: luciferase inhibition in cell-free luciferin readout for ELG1 hits. cell-free firefly luciferase luminescence counter-screen, ViewLux. Potency, µM (titrated, usually from 46.1 µM), inactives show at the top dose activity change, negative = inhibition, actives largely listed as inhibitors. 3% of 350 active. shares compounds with ELG1 DNA repair; also: potency is read from the fitted curve at half-maximal effect; % is scaled to controls: 0 for no effect and ±100 for the full control effect
ELG1-Luc inh: confirmation of human ELG1-dependent DNA repair inhibitors; 68% of 670 active; HEK293T ELG1-luciferase levels, luminescence; cells co-treated with 5-fluorouridine; shares compounds with ELG1 DNA repair; AID 624248; Potency, µM (series often up to 46.1 µM), inactives show at the top dose activity change, negative = inhibition, actives largely listed as inhibitors; also: potency is read from the fitted curve at half-maximal effect; % is scaled to controls: 0 for no effect and ±100 for the full control effect; nearly all actives have a fitted effect of over 55% in size
Target sequence (Q96QE3 whole entry, looked up): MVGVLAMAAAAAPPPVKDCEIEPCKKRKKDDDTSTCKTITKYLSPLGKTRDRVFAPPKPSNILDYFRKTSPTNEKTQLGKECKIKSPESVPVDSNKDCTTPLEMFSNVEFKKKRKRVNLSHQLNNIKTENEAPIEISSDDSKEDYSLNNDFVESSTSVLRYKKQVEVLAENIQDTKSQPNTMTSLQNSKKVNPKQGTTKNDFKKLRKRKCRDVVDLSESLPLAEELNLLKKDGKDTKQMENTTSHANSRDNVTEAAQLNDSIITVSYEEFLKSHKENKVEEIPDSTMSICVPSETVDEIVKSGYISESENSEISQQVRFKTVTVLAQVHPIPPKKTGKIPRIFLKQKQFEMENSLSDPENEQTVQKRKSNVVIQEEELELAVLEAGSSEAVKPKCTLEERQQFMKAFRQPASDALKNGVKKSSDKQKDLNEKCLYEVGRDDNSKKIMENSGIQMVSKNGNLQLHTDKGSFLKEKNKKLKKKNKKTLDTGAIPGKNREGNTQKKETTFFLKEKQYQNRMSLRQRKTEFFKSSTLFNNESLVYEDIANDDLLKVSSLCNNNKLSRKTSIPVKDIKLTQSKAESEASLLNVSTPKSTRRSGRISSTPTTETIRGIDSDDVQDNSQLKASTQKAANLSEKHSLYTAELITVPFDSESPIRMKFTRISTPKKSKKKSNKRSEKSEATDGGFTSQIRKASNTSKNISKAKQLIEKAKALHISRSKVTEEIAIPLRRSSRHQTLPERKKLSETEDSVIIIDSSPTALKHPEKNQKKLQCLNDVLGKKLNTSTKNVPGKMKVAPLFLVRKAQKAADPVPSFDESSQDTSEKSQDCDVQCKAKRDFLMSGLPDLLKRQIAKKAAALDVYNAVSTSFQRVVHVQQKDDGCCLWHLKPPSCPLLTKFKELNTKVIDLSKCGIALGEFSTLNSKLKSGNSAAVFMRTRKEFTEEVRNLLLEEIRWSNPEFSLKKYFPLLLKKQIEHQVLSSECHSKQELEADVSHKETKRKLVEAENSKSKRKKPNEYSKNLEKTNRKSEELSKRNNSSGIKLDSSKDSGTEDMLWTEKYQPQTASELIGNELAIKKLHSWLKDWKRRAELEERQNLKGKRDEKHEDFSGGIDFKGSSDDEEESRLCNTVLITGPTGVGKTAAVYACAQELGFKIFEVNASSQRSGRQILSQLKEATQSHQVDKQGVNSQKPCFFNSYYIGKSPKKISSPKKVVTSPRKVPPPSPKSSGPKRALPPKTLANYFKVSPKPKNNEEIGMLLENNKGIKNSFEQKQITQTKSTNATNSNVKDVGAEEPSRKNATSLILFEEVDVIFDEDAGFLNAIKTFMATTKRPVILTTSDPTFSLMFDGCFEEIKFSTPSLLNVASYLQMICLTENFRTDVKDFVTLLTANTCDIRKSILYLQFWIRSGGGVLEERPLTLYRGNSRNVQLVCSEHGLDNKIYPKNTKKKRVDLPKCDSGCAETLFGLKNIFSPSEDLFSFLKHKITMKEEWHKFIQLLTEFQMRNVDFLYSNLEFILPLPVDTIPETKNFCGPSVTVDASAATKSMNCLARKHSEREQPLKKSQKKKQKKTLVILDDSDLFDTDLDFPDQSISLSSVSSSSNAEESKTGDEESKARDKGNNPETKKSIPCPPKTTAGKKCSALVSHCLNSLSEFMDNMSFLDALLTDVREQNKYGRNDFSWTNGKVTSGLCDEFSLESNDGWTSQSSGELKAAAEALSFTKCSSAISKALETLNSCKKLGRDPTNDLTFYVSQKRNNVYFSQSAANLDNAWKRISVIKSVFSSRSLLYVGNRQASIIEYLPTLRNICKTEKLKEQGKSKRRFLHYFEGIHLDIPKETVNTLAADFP
ELG1 MMS Luc: confirmation of human ELG1 repair inhibitors, MMS stimulated; 53% of 670 active; Potency, µM (highest dose often 46.1 µM), inactives show top-dose activity change, negative = inhibition, hits mostly inhibitors; HEK293T luciferase-tagged ELG1 level, MMS stimulated; shares compounds with ELG1 DNA repair; also: potency is read from the fitted curve at half-maximal effect; % is scaled to controls: 0 for no effect and ±100 for the full control effect; nearly all actives have a fitted effect of over 60% in size
ELG1 5FU viab: confirmation of ELG1 repair inhibitors: viability with 5FU | Potency, µM (top dose mostly 46.1 µM), without a hit: at the highest dose activity change, negative = viability loss, hits mostly cytotoxic | 670 tested, under 10 active | shares compounds with ELG1 DNA repair | cell viability with 5-FU, ELG1-dependent repair;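 also: ELG1-luc HEK293T cells cotreated with 5-fluorouridine at 10 µM final; potency is read from the fitted curve at half-maximal effect; viability measured 16 h after compound addition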
ELG1 MMS cell: confirmation of ELG1 repair inhibitors: viability with MMS | Potency, µM (titrated, usually from 46.1 µM), inactives show at the highest dose activity change, negative = viability loss, most hits filed as cytotoxic | Cell viability with MMS, ELG1-dependent DNA repair | 33% of 670 active | shares compounds with ELG1 DNA repair;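 also: ELG1-luc HEK293T cells co-treated with 10 µM MMS; potency is read from the fitted curve at half-maximal effect; viability read 16 h after compound addition; % is scaled to controls: 0 for no effect and ±100 for the full control effect; nearly all actives have a fitted effect of over 60% in size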
Cell viab unstim: counter-screen for ELG1 repair inhibitors: unstimulated cell viability. shares compounds with ELG1 DNA repair. 8% of 900 active. Potency, µM (top dose mostly 45.9 µM), without a hit: at the highest dose activity change, negative = loss of viability, usual class: cytotoxic. cell viability counter-screen, unstimulated, luminescence;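 also: potency is read from the fitted curve at half-maximal effect; compound exposure lasted 16 hours before reading; % is scaled to controls: 0 for no effect and ±100 for the full control effect; nearly all actives have a fitted effect of over 55% in size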
FLuc biochem: inhibits purified firefly luciferase, counter-screen for ELG1 hits. purified firefly luciferase, luminescence counter-screen. Potency, µM (series often up to 57.5 µM), for the others: at the highest dose activity, negative = inhibition, most hits filed as inhibitors. 10% of 350 active. shares compounds with ELG1 DNA repair; also: potency is read from the fitted curve at half-maximal effect; % is scaled to controls: 0 for no effect and ±100 for the full control effect
* marks the source's active call; other numbers are inactive results; [ ] = remark or other dose. Compounds with a hit are over-represented: about 3.1% of the library has one in this group of screens. Unless noted, calls follow the shape of the dose curve; as a rule, active = well fitted curve in the direction sought with a large enough effect; inconclusive = small, poorly fitted or top-dose-only effect, or another doubt; inactive = no such curve, though single readings can be large; an effect the other way counts as inactive or inconclusive.

`C[C@H](CO)N1C[C@H](C)[C@@H](CN(C)C(=O)Nc2ccc(C(F)(F)F)cc2)Oc2c(NC(=O)Nc3ccc4c(c3)OCO4)cccc2C1=O` gave BRCA1 expr act -24%, ELG1 DNA repair 0.58µM*, IL-2 act -5, Nrf2 ARE act 5%, ELG1 FLuc counter 6%, ELG1-Luc inh 2µM*, ELG1 MMS Luc -18%, ELG1 5FU viab inconclusive, ELG1 MMS cell 9%, Cell viab unstim -12% and FLuc biochem inconclusive.
COc1ccc(OC)c(Nc2nc(NCc3ccco3)nc(N)c2[N+](=O)[O-])c1 was read as BRCA1 expr act -19%, ELG1 DNA repair inconclusive, IL-2 act 3, Nrf2 ARE act 16%, ELG1-Luc inh 0.63µM*, ELG1 MMS Luc -8%, ELG1 5FU viab inconclusive, ELG1 MMS cell -8% and Cell viab unstim -11%.
O=C(COc1ccccc1C(=O)Nc1cccc(F)c1)Nc1ccc(Br)cc1 was read as BRCA1 expr act -11%.
Screening CCc1ccccc1N1C(=O)N(Cc2ccccc2C)c2ccccc2S1(=O)=O returned BRCA1 expr act -5% and Nrf2 ARE act 0%.
Screening CCOc1ccc(-c2cc3cc(OC)c(OC)cc3c(C)n2)cc1 returned BRCA1 expr act 2%, ELG1 DNA repair inconclusive, IL-2 act 1 and Nrf2 ARE act 0%.
For CN(c1ncnc(N)c1[N+](=O)[O-])C1CCCCC1 the results were BRCA1 expr act 1%, ELG1 DNA repair 1.8µM*, IL-2 act 1, Nrf2 ARE act -2%, ELG1-Luc inh 3.1µM*, ELG1 MMS Luc 13µM*, ELG1 5FU viab -8%, ELG1 MMS cell -5% and Cell viab unstim inconclusive.
Screening Cc1cc(Oc2ccccc2)nc(C#N)n1 returned BRCA1 expr act 19%.
Screening C=C1NN(C(C)C(=O)O)C(=O)N1c1ccc(OCc2ccccc2)cc1 (centres undefined) returned BRCA1 expr act 0%.
Screening COc1cc(C(=O)OCCc2cc3ccccc3c(=O)o2)cc(OC)c1OC returned BRCA1 expr act -55%, ELG1 DNA repair inconclusive, IL-2 act -1, Nrf2 ARE act 13%, ELG1-Luc inh 4.4µM*, ELG1 MMS Luc inconclusive, ELG1 5FU viab inconclusive, ELG1 MMS cell inconclusive and Cell viab unstim inconclusive.
Screening CCOc1cc(/C=N/Nc2cc(C)nc(-n3nc(C)cc3C)n2)ccc1O returned BRCA1 expr act -75%, ELG1 DNA repair 2.6µM*, IL-2 act -3, Nrf2 ARE act 9%, ELG1-Luc inh 6.3µM*, ELG1 MMS Luc inconclusive, ELG1 5FU viab inconclusive, ELG1 MMS cell inconclusive and Cell viab unstim inconclusive.
For Cc1nc(/C(N)=N/OC(=O)c2cccc(Cl)c2)c(C(F)(F)F)o1 the results were BRCA1 expr act -22%, ELG1 DNA repair -4%, IL-2 act 0 and Nrf2 ARE act 18%.
Screening Cc1ccccc1CN1C(=O)/C(=C\c2ccc(C(=O)NCCN3CCOCC3)cc2)Sc2ccccc21 returned BRCA1 expr act -24%, ELG1 DNA repair inconclusive, IL-2 act -4 and Nrf2 ARE act 0%.
COc1ccc(-c2nc(-c3cccnc3)no2)cc1 was read as BRCA1 expr act inconclusive, ELG1 DNA repair inconclusive, IL-2 act 0, Nrf2 ARE act 0% and Cell viab unstim 0%.
Cc1cccc(C(=O)NC(=O)Nc2ccc(-n3nc(C(F)(F)F)cc3C(F)(F)F)cc2)c1 was read as Nrf2 ARE act -1%.
For Cc1nn(-c2ccccc2)c(N2CCCC2)c1/C=N/NC(=O)c1cc(-c2ccccc2)nc2ccccc12 the results were BRCA1 expr act -11%, ELG1 DNA repair 3.7µM*, IL-2 act -3, Nrf2 ARE act 3%, ELG1-Luc inh 7.9µM*, ELG1 MMS Luc inconclusive, ELG1 5FU viab -6%, ELG1 MMS cell -8% and Cell viab unstim inconclusive.
O=C(NCCc1ccc(Cl)cc1)C1CCN(Cc2cc3ccccc3n2Cc2ccccc2)CC1 was read as Nrf2 ARE act 10%.
Screening Cn1c(=O)c2[nH]c(CN(Cc3ccccc3)Cc3ccccc3)nc2n(C)c1=O returned BRCA1 expr act -29%, ELG1 DNA repair 4.1µM*, IL-2 act 0, Nrf2 ARE act 0%, ELG1-Luc inh 7.9µM*, ELG1 MMS Luc inconclusive, ELG1 5FU viab -9%, ELG1 MMS cell inconclusive and Cell viab unstim inconclusive.
Cn1c(-c2nonc2N)nc2ccccc21 was read as BRCA1 expr act 36%, ELG1 DNA repair -2%, IL-2 act 2 and Nrf2 ARE act 0%.
For Cc1ccc(/C=N/NC(=O)c2nn(C)cc2Cl)cc1 the results were BRCA1 expr act inconclusive, ELG1 DNA repair inconclusive, IL-2 act 0 and Nrf2 ARE act 3%.
Screening Cc1cc(C)cc(NC(=O)CCc2nc3sc4c(c3c(=O)[nH]2)CCCC4)c1 returned BRCA1 expr act -66%, ELG1 DNA repair -11%, IL-2 act -7, Nrf2 ARE act 0%, ELG1 FLuc counter 8%, Cell viab unstim inconclusive and FLuc biochem -4%.
Screening O=C1CCC[C@@H]2Cc3nc4cc5c(cc4cc3[C@@H]3CCN1[C@H]23)OCO5 returned BRCA1 expr act 20%, IL-2 act 0, Nrf2 ARE act 5% and Cell viab unstim inconclusive.
